We go through 8 compounds from PubChem BioAssay (Tox21).

Where “and” joins values, the source holds several entries; their conditions need not be identical. Equal entries are not always repeated. Calls of active or inactive are those of the source. Unless noted, calls come from the whole dose curve; as a rule, active = well fitted curve in the direction sought with a large enough effect in the repeat runs; inconclusive = weak or mixed curves; inactive = no such curve, though single readings can be large; an effect the other way counts as inactive or inconclusive. Non-standard residues stand in square brackets, D forms with d. Residues, ends and D or L forms follow the SMILES beside them. Orn = NCCC[C@H](N)C(=O)O

Test [1] in a line: qHTS assay to identify small molecule antagonists of the thyroid receptor (TR) signaling pathway - cell viability counter screen (AID 743064). Note: nearly all actives have a fitted effect of over 50% in size. Note: potency is the fitted concentration of half-maximal effect. In a few lines: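 Fluorescence from CellTiter-Fluor, added after 23.5 h exposure at 37 °C, reported viability of GH3.TRE-Luc cells co-treated with compound and 1 nM T3. Measured in the same wells as the luciferase TR readout.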
(In general: Quantitative high-throughput screening tests each substance at several concentrations.)

Test [2] has as its system thyroid hormone receptor (rat, GH3 cells). The experiment in a line: qHTS assay to identify small molecule agonists of the thyroid receptor (TR) signaling pathway (AID 743066; calls by dose curve).
For test [3], the target named is Estrogen receptor (Homo sapiens) (UniProt P03372). As to the kind of experiment: qHTS assay to identify small molecule antagonists of the estrogen receptor alpha (ER-alpha) signaling pathway (AID 743069; active = well fitted curve in the direction sought with a large enough effect in the signal ratio in the repeat runs, not every such curve was filed as active; inconclusive = weak or mixed curves, or effect the other way; inactive = no such curve, though single readings can be large or run the other way; the % refers to the signal ratio; note: potency is the fitted concentration of half-maximal effect). An outline of the steps:
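HEK293 cells stably carrying an ER-alpha-UAS-bla beta-lactamase reporter were pre-cultured overnight in 2% charcoal-stripped FBS medium. Test compounds in DMSO were added together with 17beta-estradiol for 18 hr at 37C. Read-out was fluorescence after 2 hr with LiveBLAzer B/G FRET substrate at room temperature.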

Test [4] in a line: qHTS assay to identify small molecule antagonists of the estrogen receptor alpha (ER-alpha) signaling pathway - cell viability counter screen (AID 743074; calls by dose curve; note: nearly all actives have a fitted effect of over 45% in size; note: potency is the fitted concentration of half-maximal effect).
Test [5] deals with Estrogen receptor (Homo sapiens) (UniProt P03372). As to the kind of experiment: qHTS assay to identify small molecule agonists of the estrogen receptor alpha (ER-alpha) signaling pathway (AID 743075; calls by dose curve).
Chain of Estrogen receptor (Homo sapiens) (P03372 whole entry, looked up): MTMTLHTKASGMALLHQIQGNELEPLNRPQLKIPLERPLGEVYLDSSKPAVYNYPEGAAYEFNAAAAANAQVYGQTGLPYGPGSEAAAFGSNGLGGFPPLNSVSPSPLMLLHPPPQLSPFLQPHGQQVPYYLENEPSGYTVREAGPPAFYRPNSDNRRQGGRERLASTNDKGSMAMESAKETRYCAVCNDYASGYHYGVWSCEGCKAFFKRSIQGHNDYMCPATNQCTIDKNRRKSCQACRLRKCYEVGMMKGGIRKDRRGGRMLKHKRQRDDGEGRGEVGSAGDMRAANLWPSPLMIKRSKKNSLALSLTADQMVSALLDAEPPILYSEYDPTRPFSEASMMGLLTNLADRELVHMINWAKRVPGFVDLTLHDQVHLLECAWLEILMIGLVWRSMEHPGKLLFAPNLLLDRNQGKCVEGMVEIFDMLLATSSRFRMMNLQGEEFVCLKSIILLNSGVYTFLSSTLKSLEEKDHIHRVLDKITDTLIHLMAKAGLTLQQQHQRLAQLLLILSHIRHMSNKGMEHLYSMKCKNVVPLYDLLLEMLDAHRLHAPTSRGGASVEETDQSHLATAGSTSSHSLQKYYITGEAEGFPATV
Test [6] shares this target. The experiment in a line: qHTS assay to identify small molecule agonists of the estrogen receptor alpha (ER-alpha) signaling pathway using the BG1 cell line (AID 743079). Note: nearly all actives have a fitted effect of over 20% in size.
Test [7] in a line: qHTS assay to identify small molecule antagonists of the estrogen receptor alpha (ER-alpha) signaling pathway using the BG1 cell line (AID 743080; calls by dose curve;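 note: BG1 cells stimulated with 17beta-estradiol alongside compound; nearly all actives have a fitted effect of over 25% in size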; note: potency is the fitted concentration of half-maximal effect). An outline of the steps: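 Seeding, 24 h rest, compound transfer from DMSO, 17beta-estradiol addition, 21.5 h incubation, CellTiter-Fluor (30 min, 37 C), then ONE-Glo (30 min, room temperature): this sequence was run on BG1-Luc-4E2 reporter cells.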

Test [8] in a line: qHTS assay to identify small molecule antagonists of the estrogen receptor alpha (ER-alpha) signaling pathway using the BG1 cell line - cell viability counter screen (AID 743081).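 Note: compound given together with 17beta-estradiol as the ER stimulus; series mostly up to about 70 µM; nearly all actives have a fitted effect of over 45% in size.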
The target of another test is Aromatase (Homo sapiens) (UniProt P11511). As to the kind of experiment: qHTS assay to identify aromatase inhibitors (AID 743083). Note: nearly all actives have a fitted effect of over 55% in size. Note: potency is the fitted concentration of half-maximal effect.
Chain of Aromatase (Homo sapiens) (P11511 whole entry, looked up): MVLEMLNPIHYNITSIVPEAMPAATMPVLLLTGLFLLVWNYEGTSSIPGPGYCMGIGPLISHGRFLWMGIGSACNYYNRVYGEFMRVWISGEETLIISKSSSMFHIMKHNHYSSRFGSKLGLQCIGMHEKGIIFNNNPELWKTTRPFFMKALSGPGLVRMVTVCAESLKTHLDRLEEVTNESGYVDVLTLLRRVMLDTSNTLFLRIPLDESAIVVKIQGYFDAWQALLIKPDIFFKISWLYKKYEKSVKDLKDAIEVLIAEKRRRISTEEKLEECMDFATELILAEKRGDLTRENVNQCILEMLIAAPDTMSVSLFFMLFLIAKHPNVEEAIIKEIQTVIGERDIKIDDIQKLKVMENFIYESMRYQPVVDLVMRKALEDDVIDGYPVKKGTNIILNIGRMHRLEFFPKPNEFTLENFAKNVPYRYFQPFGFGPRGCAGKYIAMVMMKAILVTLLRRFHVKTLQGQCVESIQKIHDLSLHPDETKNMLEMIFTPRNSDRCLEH
A short description of test [9]: qHTS assay to identify aromatase inhibitors - cell viability counter screen (AID 743084).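 Note: cells stimulated with testosterone during compound exposure; nearly all actives have a fitted effect of over 55% in size.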
Test [10] addresses Aryl hydrocarbon receptor (Homo sapiens) (UniProt P35869). As to the kind of experiment: qHTS assay to identify small molecule that activate the aryl hydrocarbon receptor (AhR) signaling pathway (AID 743085).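 For activation: HG2L7.5c1 human HepG2 liver cells with stably integrated DRE-driven firefly reporter; series mostly up to about 70 µM.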 Note: nearly all actives have a fitted effect of over 15% in size. Note: potency is the fitted concentration of half-maximal effect. An outline of the steps: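 Cell line HG2L7.5c1 (human hepatoma, 20× DRE-luc). Plated, 5 h 37C, compound/DMSO added, 24 h 37C. CellTiter-Fluor 30 min 37C → fluorescence; then ONE-Glo 30 min RT → luminescence.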

Test [11] in a line: qHTS assay to identify small molecule that activate the aryl hydrocarbon receptor (AhR) signaling pathway - cell viability counter screen (AID 743086). Note: nearly all actives have a fitted effect of over 45% in size. Note: potency is the fitted concentration of half-maximal effect. An outline of the steps: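 HepG2-AhR-luc (HG2L7.5c1) cells, 4000/well, were preincubated 5 h at 37C, exposed to compound in qHTS format for 24 hr at 37C, then given CellTiter-Fluor for 30 min; viability was read as fluorescence in the reporter wells.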

Test [12] concerns the target Peroxisome proliferator-activated receptor gamma (Homo sapiens) (UniProt P37231). As to the kind of experiment: qHTS assay to identify small molecule agonists of the peroxisome proliferator-activated receptor gamma (PPARg) signaling pathway (AID 743094; active = well fitted activation curve with a large enough effect in the signal ratio in the repeat runs, not every such curve was filed as active; inconclusive = weak or mixed curves, or effect the other way; inactive = no such curve, though single readings can be large or run the other way; the % refers to the signal ratio). In a few lines:
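Compounds dissolved in DMSO were added to PPARg UAS-bla HEK293H cells for 17 h at 37C, and reporter expression was quantified by fluorescence intensity after 1 h with LiveBLAzer B/G FRET substrate.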

Test [13] in a line: qHTS assay to identify small molecule antagonists of the thyroid receptor (TR) signaling pathway (AID 743065). Note: potency is the fitted concentration of half-maximal effect; nearly all actives have a fitted effect of over 55% in size. In a few lines: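 GH3.TRE-Luc rat pituitary cells carrying two TR response elements driving luciferase were plated for 4 h, given compound plus 1 nM T3 (final), and incubated 23.5 h at 37 C. ONE-Glo luminescence measured reporter inhibition; CellTiter-Fluor fluorescence tracked cytotoxicity.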

A short description of test [14]: qHTS assay for small molecule activators of the heat shock response signaling pathway - cell viability counter screen (AID 743209). Note: nearly all actives have a fitted effect of over 50% in size. Note: potency is the fitted concentration of half-maximal effect. An outline of the steps:
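Readout: CellTiter-Glo luminescence, 30 min at room temperature. System: HSE-bla HeLa cells, 1500/well, plated overnight. Treatment: compounds in DMSO, 5 h at 37 C.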

The nature of test [15]: qHTS assay to identify small molecule agonists of the peroxisome proliferator-activated receptor delta (PPARd) signaling pathway - cell viability counter screen (AID 743211). Note: potency is the fitted concentration of half-maximal effect; nearly all actives have a fitted effect of over 55% in size. In a few lines:
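HEK293H PPARd-bla, 3000 cells/well; 5 h preincubation 37C/5% CO2; cpd in DMSO, 17 h 37C; B/G FRET substrate 2 h RT; CellTiter-Glo 30 min RT, luminescence.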

Test [16] deals with Peroxisome proliferator-activated receptor gamma (Homo sapiens) (UniProt P37231). The experiment in a line: qHTS assay to identify small molecule antagonists of the peroxisome proliferator-activated receptor gamma (PPARg) signaling pathway (AID 743191; calls by dose curve; note: series mostly up to about 63 µM; nearly all actives have a fitted effect of over 30% in size). In a few lines:
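GeneBLAzer PPARg UAS-bla HEK293H cells carrying a UAS-driven beta-lactamase reporter were plated at 3000 cells/well, preincubated 5 h at 37C, then given compound for 17 h at 37C; LiveBLAzer B/G FRET substrate was read after 1 h at room temperature.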

A short description of test [17]: qHTS assay for small molecule activators of the heat shock response signaling pathway (AID 743210; active = well fitted activation curve with a large enough effect in the signal ratio in the repeat runs, with a control signal flat, not every such curve was filed as active; inconclusive = weak or mixed curves; the % refers to the signal ratio; note: series mostly up to about 63 µM). An outline of the steps:
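HSE-bla HeLa cells (beta-lactamase reporter under heat shock response elements) were exposed to compounds for 5 h at 37 C, then loaded with LiveBLAzer B/G FRET substrate for 2.5 h at room temperature before fluorescence reading.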

Test [18] in a line: qHTS assay to identify small molecule antagonists of the peroxisome proliferator-activated receptor gamma (PPARg) signaling pathway - cell viability counter screen (AID 743194). An outline of the steps:
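PPARg-UAS-bla HEK293H cells were plated, rested 5 h at 37 C, then treated with compounds plus rosiglitazone (50 nM final) for 17 h at 37 C; viability was then read by CellTiter-Glo luminescence after 30 min at room temperature.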

Chain of Aryl hydrocarbon receptor (Homo sapiens) (P35869 whole entry, looked up): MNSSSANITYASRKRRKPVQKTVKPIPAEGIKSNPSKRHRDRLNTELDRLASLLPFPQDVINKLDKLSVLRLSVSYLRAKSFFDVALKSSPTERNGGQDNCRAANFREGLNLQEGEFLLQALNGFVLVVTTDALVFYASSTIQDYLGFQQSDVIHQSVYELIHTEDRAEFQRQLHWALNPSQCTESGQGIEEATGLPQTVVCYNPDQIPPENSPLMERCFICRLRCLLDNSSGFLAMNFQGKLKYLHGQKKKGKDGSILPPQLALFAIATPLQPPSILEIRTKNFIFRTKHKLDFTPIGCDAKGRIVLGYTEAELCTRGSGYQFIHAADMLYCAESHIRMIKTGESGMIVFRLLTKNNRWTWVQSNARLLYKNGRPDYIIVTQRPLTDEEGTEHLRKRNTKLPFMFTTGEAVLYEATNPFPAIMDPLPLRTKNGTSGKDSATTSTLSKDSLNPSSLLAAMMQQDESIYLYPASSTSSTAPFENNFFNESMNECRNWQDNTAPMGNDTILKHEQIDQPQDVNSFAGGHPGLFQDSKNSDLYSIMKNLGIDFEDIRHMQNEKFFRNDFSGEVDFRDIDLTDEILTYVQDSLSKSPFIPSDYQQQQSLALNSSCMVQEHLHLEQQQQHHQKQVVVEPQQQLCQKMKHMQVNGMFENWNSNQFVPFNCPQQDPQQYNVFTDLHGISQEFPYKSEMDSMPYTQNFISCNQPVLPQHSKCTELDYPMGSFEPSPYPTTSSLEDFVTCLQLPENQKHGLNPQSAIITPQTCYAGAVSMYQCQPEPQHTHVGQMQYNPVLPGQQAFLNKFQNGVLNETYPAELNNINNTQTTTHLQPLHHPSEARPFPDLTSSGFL
Chain of Peroxisome proliferator-activated receptor gamma (Homo sapiens) (P37231 whole entry, looked up): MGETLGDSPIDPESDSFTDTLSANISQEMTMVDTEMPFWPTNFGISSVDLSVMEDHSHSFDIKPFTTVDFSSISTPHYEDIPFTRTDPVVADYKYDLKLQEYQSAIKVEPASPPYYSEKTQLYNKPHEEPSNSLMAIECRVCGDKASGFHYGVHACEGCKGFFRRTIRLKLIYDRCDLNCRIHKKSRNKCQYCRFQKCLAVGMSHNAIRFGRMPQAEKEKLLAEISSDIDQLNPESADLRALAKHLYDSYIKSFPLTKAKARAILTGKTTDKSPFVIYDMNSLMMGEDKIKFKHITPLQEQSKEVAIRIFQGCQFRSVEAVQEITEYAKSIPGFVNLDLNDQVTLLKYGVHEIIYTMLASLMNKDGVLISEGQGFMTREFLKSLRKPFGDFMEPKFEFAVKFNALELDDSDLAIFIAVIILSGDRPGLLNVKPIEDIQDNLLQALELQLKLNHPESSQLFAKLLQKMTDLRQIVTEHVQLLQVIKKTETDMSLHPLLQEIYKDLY

As for `CC/C=C\C/C=C\C/C=C\C/C=C\C/C=C\C/C=C\CCC(=O)O`, the Potency result in [1], in [2], in [3], in test [4], in test [5] and in test [6] was “inactive” each time. In addition, the Potency result (in test [7]; in test [8]; in the test with Aromatase (Homo sapiens); in test [9]; in [10]; in test [11]) was “inactive” in each case. Besides, the Potency result in [12] is “inactive”.
On to `CC(C)C[C@@H]1NC(=O)[C@H](CCCN)NC(=O)[C@H](C(C)C)NC(=O)[C@@H]2CCCN2C(=O)[C@@H](Cc2ccccc2)NC(=O)[C@H](CC(C)C)NC(=O)[C@H](CCCN)NC(=O)[C@H](C(C)C)NC(=O)[C@@H]2CCCN2C(=O)[C@@H](Cc2ccccc2)NC1=O` (cyclo(V[Orn]L[dF]PV[Orn]L[dF]P)), for which the Potency in [1] was 2.11 µM (active); in test [13], 0.841 µM (active); in [4], 10.7 µM (active); with Aromatase (Homo sapiens), 1.88 µM (active); in test [11] it was 18.8 µM (active). The Potency result in [5] and in test [10] was “inactive” each time.
`C=CCc1cc(S(=O)(=O)c2ccc(O)c(CC=C)c2)ccc1O`: the Potency in test [1] is 61.1 µM (active); in [13] it was 24.3 µM (active); in [3], 34.7 µM [inconclusive] (active); in [7], 61.1 µM (active); with Aromatase (Homo sapiens), 54.5 µM (active); in test [15], 43.6 µM (active). Also, the Potency result in test [4], in [5], in test [8], in test [9], in test [12] and in test [14] was “inactive” in each case.
Consider `CCC(C)(C)c1ccc(CC(C)CN2C[C@@H](C)O[C@@H](C)C2)cc1` (stereo partly specified), for which the Potency is 11.9 µM (active) in test [1], 11.9 µM (active) in test [13], 29.8 µM (active) in [7] and 26.6 µM (active) in test [15]. Besides, the Potency result in test [5], in test [8], in test [11], in [16] and in test [14] was “inactive” throughout. Besides, in test [17], the compound was called inactive.
Consider `CN1CCN(CCCN2c3ccccc3Sc3ccc(Cl)cc32)CC1`, for which the Potency in test [1] is 6.68 µM (active); in [13], 6.68 µM (active); in test [10], 9.44 µM (active); in test [11], 23.7 µM (active); in [15], 26.6 µM (active). For the same compound, the Potency result in test [5], in [7] and in [14] was “inactive” each time. In test [17], the compound was classed as inactive.
Regarding `CN1CCN(c2ccccc2/C=C2\SCCN(c3ccc(Cl)c(Cl)c3)C2=O)CC1`, the Potency in test [1] is 8.63 µM (active); in [13], 8.63 µM (active); in [4] it was 43.6 µM (active); in test [18], 49 µM (active); in test [14], 54.9 µM (active); in [15], 24.5 µM (active). Also, the Potency entry (in test [5]; with Aromatase (Homo sapiens); in [10]) was “inactive” each time.
As to `COC(=O)C[C@](O)(CCCC(C)(C)O)C(=O)O[C@@H]1C(OC)=CC23CCCN2CCc2cc4c(cc2[C@H]13)OCO4` (stereo partly specified), the Potency in [1] was 0.0596 µM (active); in test [13], 0.0376 µM (active); in [3], 674 nM [inconclusive] (active) and 1.2 µM [inconclusive] (active); in test [7], 0.168 µM (active); in the test with Aromatase (Homo sapiens), 29.8 nM (active) and 23.7 nM (active). Besides, the Potency result in test [4], in [5] and in test [8] was “inactive” each time.
Take `CCCCCCCCCCCCCCCCC(C(=O)O)C(O)(CC(=O)O)C(=O)O` (stereo unspecified): the Potency in test [1] was 26.6 µM (active); in test [13] it was 26.6 µM (active); in test [4], 26.8 µM (active); in test [14] it was 29.8 µM (active); in test [15] it was 13.3 µM (active). The Potency result (in [6]; in test [7]; in test [8]; with Aromatase (Homo sapiens); in test [9]; in test [10]) was “inactive” in each case. In addition, the Potency result in test [11] and in test [12] was “inactive” in each case.
